# SW480 rereplic = inducers of DNA re-replication in SW480 colon cancer cells; SW480 DNA re-replication, Hoechst DNA content imaging, 48 h; Potency, µM (titrated, usually from 46.1 µM), for inactives: top-dose re-replication activation, usual class: activators; hit rate 1.8% among 340,000; AID 624297; note: potency is the fitted concentration of half-maximal effect; % of control where 0% means no effect; nearly all actives have a fitted effect of over 55% in size
#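 First, 250 cells per well were seeded. Next, compound or vehicle (23 nL) was pinned in, plates sat 48 hr at 37 C. Finally Hoechst was added for 40 min before fluorescence scanning.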
# IL-1B inflam inh = blocks inflammasome-driven IL-1 beta release. activity change, % at 57.5 µM. THP-1 LPS/ATP IL-1B secretion, AlphaLISA, 16 h; stronger effect = lower value. hit rate 4.7% among 360,000; in the data active = activity change below about -50%; inconclusive = mostly about -30% to -49%; note: % is set by controls: 0 for no effect and ±100 for the full control effect
#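 Secreted IL-1B measured by AlphaLISA bead assay after 16 h compound exposure of THP-1 cells; compounds (final up to 57.5 uM) added 1 h before LPS (250 ng/mL) and ATP (1.25 mM) stimulation; lower signal means less secretion.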
# MCF10A rerep = inducers of DNA re-replication in MCF 10A breast cells. MCF 10A DNA re-replication, Hoechst nuclear intensity, 48 h. AID 624296. Potency, µM (highest dose often 46.1 µM), for the others: at the top dose activity, positive = re-replication, hits mostly activators. hit rate 2.9% among 350,000; note: potency is the fitted concentration of half-maximal effect; % of control where 0% means no effect; nearly all actives have a fitted effect of over 50% in size
# KB-3-1 cytotox = kills parental KB-3-1 adenocarcinoma cells; Potency, µM (highest dose often 46.1 µM), most hits filed as cytotoxic; hit rate 1.4% among 400,000; KB-3-1 viability, CellTiter-Glo ATP luminescence, 72 h; AID 1347075; note: potency is the fitted concentration of half-maximal effect; % is set by controls: 0 for no effect and ±100 for the full control effect; nearly all actives have a fitted effect of over 60% in size
#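 Viability of parental KB-3-1 cells, measured by CellTiter-Glo luminescence, followed a 72 h incubation at 37 °C with pinned compounds in phenol-red-free DMEM containing 10% FBS.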
# KB-V1 cytotox = kills drug-selected multidrug resistant KB-V1 cells | Potency, µM (doses to about 46.1 µM), usual class: cytotoxic | hit rate 3.4% among 400,000 | KB-V1 MDR cells viability, CellTiter-Glo, 72 h | AID 1347076; note: potency is the fitted concentration of half-maximal effect; % is set by controls: 0 for no effect and ±100 for the full control effect; nearly all actives have a fitted effect of over 60% in size
#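 Potencies derive from concentration-effect curves fitted to normalized luminescence (CellTiter-Glo) of KB-V1 cells treated for 72 h at 37 degrees C in phenol-red-free DMEM containing 10% FBS.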
# The depositor's hits bear a star; i = inactive; ? = inconclusive; nt = no result given; [ ] = dose if it differs, or a comment. Only some compounds are listed: those with a hit (about 9.9% of all), similar ones and a draw of the others. Unless noted, calls come from the whole dose curve; as a rule, active = well fitted curve in the direction sought with a large enough effect; inconclusive = small, poorly fitted or top-dose-only effect, or another doubt; inactive = no such curve, though single readings can be large; an effect the other way counts as inactive or inconclusive.
SMILES,SW480 rereplic,IL-1B inflam inh,MCF10A rerep,KB-3-1 cytotox,KB-V1 cytotox
C/C(CC(=O)NC1CCCC1)=N\NC(=O)c1ccc([N+](=O)[O-])c(Cl)c1,nt,0,-1%,i,i
O=C(/C=C\NCC(=O)c1ccccc1)c1ccc2ccccc2c1,-6%,-54*,?,i,i
CC(C)Nc1nc(Oc2ccc(Cl)cc2)cc(C(F)(F)F)n1,8%,21,23µM*,i,i
Cc1ccc(N=CC=C2OC(C)(C)C(C)(C)O2)cc1,0.82µM*,3,16µM*,?,i
CCOCCCNC(=O)/C=C1\Sc2ccccc2N(Cc2ccccc2F)C1=O,?,?,7.3µM*,i,i
Cc1sc2nc(CN3CCCC3)nc(N3CCN(C(=O)c4ccco4)CC3)c2c1C,21%,?,2%,i,i
COc1ccc(N2CCN(C(=O)CSc3nc4[nH]ncc4c(=O)n3-c3cccc4ccccc34)CC2)cc1,15%,-51*,1%,i,?
COc1cccc(C(=O)Nc2cccc(-c3ccc4nncn4n3)c2)c1OC,17%,23,0%,i,?
CC1CCCN(c2ncnc3c2nnn3C)C1 (stereo unspecified),nt,nt,nt,i,i
CCN(CC(=O)Nc1c(F)cccc1F)C(=O)CCc1nc2ccccc2c(=O)[nH]1,29µM*,25,-15%,i,i
O=C(Nc1nc(-c2ccc(F)c(F)c2)cs1)c1cnccn1,1%,1,6%,i,i
CC(c1ccccc1)C1CC(=O)N(c2ccccc2)C1=O (stereo unspecified),-5%,-2,18%,i,?
CCOC(=O)c1c(NC(=O)COc2cccc(C(F)(F)F)c2)sc2c1CCC(C)C2 (stereo unspecified),nt,nt,nt,i,i
N=c1oc2cc(O)ccc2cc1C(=O)Nc1ccc(Br)cc1,1.6µM*,-90*,5.2µM*,23µM*,18µM*
O=C(N/N=C/c1c[nH]c2ccccc12)c1ccn(Cc2ccc(Cl)cc2Cl)n1,-1%,-7,?,i,i
C=CCn1c(SCC(=O)NCc2ccco2)nnc1-c1ccc2ccccc2n1,-2%,0,7%,i,7.3µM*
O=C1c2ccc(Cl)cc2S(=O)(=O)c2cccc(C(=O)N3CCC(Cc4ccccc4)CC3)c21,?,-99*,?,i,i
CCN(C(=O)C(C)Sc1nnc(-c2ccncc2)n1C)C1CCCCC1 (stereo unspecified),-4%,-2,1%,i,16µM*
Cc1ccc(CCNC(=O)CN2CCN(Cc3ccc(Cl)cc3)C2=O)cc1,nt,nt,nt,i,i
O=C(c1ccc(Cl)cc1)C1CCCN(Cc2cccn2-c2cccnc2)C1 (stereo unspecified),14%,-56*,24%,i,i
COC(=O)C[C@H]1C[C@H]2c3cc(NS(=O)(=O)c4ccc(OC)cc4)ccc3O[C@H]2[C@H](CO)O1,nt,10,nt,i,i
Oc1ccc(C[C@H]2CN([C@@H](Cc3ccccc3)CN3CCC[C@@H]3CN3C(=S)NC[C@@H]3Cc3ccccc3)C(=S)N2CC2CCCCC2)cc1,nt,?,nt,i,i
Cc1sc(NC(=O)c2ccco2)c(C(c2cccnc2)N2CCN(C)CC2)c1C (stereo unspecified),-4%,-4,?,i,i
COc1ccc(C=O)cc1COc1ccccc1F,?,56,14%,i,?
Cc1noc(C)c1NC(=O)Nc1ccc2c(c1)CC(=O)N([C@H](C)CO)C[C@@H](C)[C@H](CN(C)CC1CCCCC1)O2,-3%,-3,-7%,i,i
SMILES,SW480 rereplic,IL-1B inflam inh,MCF10A rerep,KB-3-1 cytotox,KB-V1 cytotox
Cc1ccc(C(=O)c2c(C)oc3c2C(=O)C(=O)c2ccccc2-3)cc1,13µM*,-121*,18µM*,?,5.2µM*
CCOCCCNc1ncnc2c1nc1n2CCCC1,-5%,9,17%,i,i
O=C(Nc1ccccc1)N1CCCC(c2nc(-c3ccc(F)cc3)no2)C1 (stereo unspecified),2%,-15,1%,i,?
COc1cccc(-c2csc(N3CCN(C(=S)Nc4cccc(Cl)c4)CC3)n2)c1,-4%,-81*,20%,i,?
CN(C)CCn1cnc2c(c1=N)C(c1ccccc1)c1ccc3ccccc3c1O2 (stereo unspecified),-2%,-57*,?,?,?
Cn1c(SCC(=O)N2CCN(c3ccccc3)CC2)nnc1-c1cc2ccccc2o1,-1%,-2,1%,23µM*,i
COc1cc2[nH]c(=S)n(Cc3ccc(C)cc3)c(=O)c2cc1OC,20%,11,13µM*,i,i
CCc1ccccc1NC(=O)c1cccc(N2C(=O)C3C4CCC(C4)C3C2=O)c1 (stereo unspecified),-4%,25,3%,i,i
O=C(CSc1nnc(-c2ccc(F)cc2)c2ccccc12)Nc1cccc(Cl)c1,4%,-95*,?,i,?
COCc1cc(C)nc2sc(C(=O)OC(C)C)c(N)c12,?,-15,21µM*,i,?
COc1ccccc1N1CCN(Cc2cc(Br)c(O)c3ncccc23)CC1,5.2µM*,70,?,?,?
COc1cc(C(=O)OCC(=O)c2cc(C)n(CC3CCCO3)c2C)ccc1OCC(=O)N1CCOCC1 (stereo unspecified),6%,0,-14%,i,i
CC(NC(=O)c1ccc(F)cc1Cl)C1CC2CCC1C2 (stereo unspecified),-6%,-12,4%,i,i
CCc1ccc(NC(=S)NC(=O)c2c(-c3ccccc3Cl)noc2C)cc1,-9%,-51*,0%,i,i
C=CC[C@H](CC(=O)N(CCO)Cc1ccccc1)C(=O)NC[C@@H](OC(=O)[C@@H](CC=C)Cc1ccc(F)cc1)c1ccccc1,4%,-69*,?,i,?
CCn1c(/C(C#N)=C/c2ccccc2Cl)nc2ccccc21,nt,nt,nt,i,i
C/C(=N/NC(=O)c1cccc(N2CCCC2=O)c1)c1ccncc1,-7%,-14,-1%,i,i
COc1ccc(Cl)cc1Nc1cc(C)nc2ccccc12,-1%,?,?,?,?
Brc1cccc(CSc2nnc(-c3ccncc3)o2)c1,?,-8,14%,i,?
O=C(OCc1ccccc1)N1C[C@H](O)[C@H](O)C[C@@H]1c1c(Cl)cccc1Br,nt,11,nt,i,i
O=C(COc1ccc(Cl)cc1)Nc1ncc([N+](=O)[O-])s1,-2%,-22,?,?,13µM*

# High-throughput results: PubChem, National Center for Advancing Translational Sciences (NCATS)
